Measured values: the supplement of paper PMC10849652
The full data set covers some 7,900 targets. This sample favours those with a hit. About 0.6% of all pairs of compound and target were hits. A number with no mark means an inactive call.

Legend:
Test in all cases: log2 fold change, soluble protein after heating vs DMSO (PISA); higher = thermal stabilisation; K562 cells, 10 uM, 30 min; active = over 0.2 and 3.5 SD of the protein, either way, in both replicates (recomputed)
bafetinib = compound: Cc1ccc(NC(=O)c2ccc(CN3CC[C@H](N(C)C)C3)c(C(F)(F)F)c2)cc1Nc1nccc(-c2cncnc2)n1 [bafetinib]
Procedure, shortened: (§1)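 Soluble protein was defined as the supernatant after 21,000xg for 90 min. It came from K562 cells at 2×10^6 cells/mL given 10 μM compound for 30 min, heated in aliquots for 3 min across 48°C-58°C, pooled, and extracted in PBS with 0.5% NP-40 at 4°C, and was quantified by TMTpro 16plex LC-MS/MS with equalised channel sums. Thermal stability against control samples, from duplicates, is reported as log2 fold change.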

[1] = compound: Cc1cccc(CC(=O)N2CCc3c2ccc(-c2cn(C)c4ncnc(N)c24)c3F)n1
Procedure, shortened: as §1

nilotinib = compound: Cc1cn(-c2cc(NC(=O)c3ccc(C)c(Nc4nccc(-c5cccnc5)n4)c3)cc(C(F)(F)F)c2)cn1 [nilotinib]
Procedure, shortened: as §1

[2] = compound: Cc1nc(Nc2n[nH]c3c2CN(C(=O)N[C@H](CN(C)C)c2ccccc2)C3(C)C)c2sccc2n1
Procedure, shortened: as §1

dasatinib = compound: Cc1nc(Nc2ncc(C(=O)Nc3c(C)cccc3Cl)s2)cc(N2CCN(CCO)CC2)n1 [dasatinib]
Procedure, shortened: as §1

[3] = compound: Cc1ncc(-c2ccnc(Nc3ccc(S(C)(=O)=O)cc3)n2)n1C(C)C
Procedure, shortened: as §1

[4] = compound: Cn1cc(-c2ccc3c(c2)CCN3C(=O)Cc2cccc(C(F)(F)F)c2)c2c(N)ncnc21
Procedure, shortened: as §1

[5] = compound: Cn1cc(-c2ccc3nnc(C(F)(F)c4ccc5ncccc5c4)n3n2)cn1
Procedure, shortened: as §1

tipifarnib = compound: Cn1cncc1[C@@](N)(c1ccc(Cl)cc1)c1ccc2c(c1)c(-c1cccc(Cl)c1)cc(=O)n2C [tipifarnib]
Procedure, shortened: as §1

mubritinib = compound: FC(F)(F)c1ccc(/C=C/c2nc(COc3ccc(CCCCn4ccnn4)cc3)co2)cc1 [mubritinib]
Procedure, shortened: as §1

[6] = compound: NC(=O)Nc1cc(-c2cccc(F)c2)sc1C(=O)N[C@H]1CCCNC1
Procedure, shortened: as §1

[7] = compound: NC(=O)c1cnc(N[C@@H]2CCCC[C@@H]2N)nc1Nc1cccc(-n2nccn2)c1
Procedure, shortened: as §1

[8] = compound: NC1(c2ccc(-c3nc4ccn5c(=O)[nH]nc5c4cc3-c3ccccc3)cc2)CCC1
Procedure, shortened: as §1

[9] = compound: NCC(=O)Nc1ccc(-n2nc(C(F)(F)F)cc2-c2ccc3c(ccc4ccccc43)c2)cc1
Procedure, shortened: as §1

entinostat = compound: Nc1ccccc1NC(=O)c1ccc(CNC(=O)OCc2cccnc2)cc1 [entinostat]
Procedure, shortened: as §1

vorinostat = compound: O=C(CCCCCCC(=O)Nc1ccccc1)NO [vorinostat]
Procedure, shortened: as §1

citarinostat = compound: O=C(CCCCCCNC(=O)c1cnc(N(c2ccccc2)c2ccccc2Cl)nc1)NO [citarinostat]
Procedure, shortened: as §1

silmitasertib = compound: O=C(O)c1ccc2c(c1)nc(Nc1cccc(Cl)c1)c1ccncc12 [silmitasertib]
Procedure, shortened: as §1

[10] = compound: O=C1NC(=O)C(c2cnc3ccccn23)=C1c1cn2c3c(cc(F)cc13)CN(C(=O)N1CCCCC1)CC2
Procedure, shortened: as §1

[11] = compound: c1cc(OCCN2CCCCC2)cc(-c2n[nH]c3ccc(-c4nnc[nH]4)cc23)c1
Procedure, shortened: as §1

UniProt P14635, sequence (P14635 whole entry, looked up): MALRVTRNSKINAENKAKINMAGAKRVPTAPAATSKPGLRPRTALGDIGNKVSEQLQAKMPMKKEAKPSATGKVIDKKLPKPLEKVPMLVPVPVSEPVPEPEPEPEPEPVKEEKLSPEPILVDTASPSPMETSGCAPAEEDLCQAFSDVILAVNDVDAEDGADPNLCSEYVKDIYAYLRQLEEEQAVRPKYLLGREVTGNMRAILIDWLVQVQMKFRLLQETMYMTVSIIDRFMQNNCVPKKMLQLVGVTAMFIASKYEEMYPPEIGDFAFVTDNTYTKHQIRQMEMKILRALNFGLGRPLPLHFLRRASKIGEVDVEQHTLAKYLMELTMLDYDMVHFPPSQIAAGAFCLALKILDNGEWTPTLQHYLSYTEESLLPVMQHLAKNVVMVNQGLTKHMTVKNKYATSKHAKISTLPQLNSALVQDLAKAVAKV
UniProt Q9BT78, sequence (Q9BT78 whole entry, looked up): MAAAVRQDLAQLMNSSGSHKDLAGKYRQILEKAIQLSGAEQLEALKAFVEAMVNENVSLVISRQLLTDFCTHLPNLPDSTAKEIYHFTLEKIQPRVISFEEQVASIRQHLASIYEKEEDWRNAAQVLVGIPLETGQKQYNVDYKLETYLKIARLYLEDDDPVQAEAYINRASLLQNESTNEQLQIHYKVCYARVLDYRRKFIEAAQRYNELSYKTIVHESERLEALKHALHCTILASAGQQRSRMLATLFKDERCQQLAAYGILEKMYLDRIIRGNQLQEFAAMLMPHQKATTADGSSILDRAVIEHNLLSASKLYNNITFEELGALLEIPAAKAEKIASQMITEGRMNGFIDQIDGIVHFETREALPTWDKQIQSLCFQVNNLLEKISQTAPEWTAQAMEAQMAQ
UniProt Q14839, sequence (Q14839 whole entry, looked up): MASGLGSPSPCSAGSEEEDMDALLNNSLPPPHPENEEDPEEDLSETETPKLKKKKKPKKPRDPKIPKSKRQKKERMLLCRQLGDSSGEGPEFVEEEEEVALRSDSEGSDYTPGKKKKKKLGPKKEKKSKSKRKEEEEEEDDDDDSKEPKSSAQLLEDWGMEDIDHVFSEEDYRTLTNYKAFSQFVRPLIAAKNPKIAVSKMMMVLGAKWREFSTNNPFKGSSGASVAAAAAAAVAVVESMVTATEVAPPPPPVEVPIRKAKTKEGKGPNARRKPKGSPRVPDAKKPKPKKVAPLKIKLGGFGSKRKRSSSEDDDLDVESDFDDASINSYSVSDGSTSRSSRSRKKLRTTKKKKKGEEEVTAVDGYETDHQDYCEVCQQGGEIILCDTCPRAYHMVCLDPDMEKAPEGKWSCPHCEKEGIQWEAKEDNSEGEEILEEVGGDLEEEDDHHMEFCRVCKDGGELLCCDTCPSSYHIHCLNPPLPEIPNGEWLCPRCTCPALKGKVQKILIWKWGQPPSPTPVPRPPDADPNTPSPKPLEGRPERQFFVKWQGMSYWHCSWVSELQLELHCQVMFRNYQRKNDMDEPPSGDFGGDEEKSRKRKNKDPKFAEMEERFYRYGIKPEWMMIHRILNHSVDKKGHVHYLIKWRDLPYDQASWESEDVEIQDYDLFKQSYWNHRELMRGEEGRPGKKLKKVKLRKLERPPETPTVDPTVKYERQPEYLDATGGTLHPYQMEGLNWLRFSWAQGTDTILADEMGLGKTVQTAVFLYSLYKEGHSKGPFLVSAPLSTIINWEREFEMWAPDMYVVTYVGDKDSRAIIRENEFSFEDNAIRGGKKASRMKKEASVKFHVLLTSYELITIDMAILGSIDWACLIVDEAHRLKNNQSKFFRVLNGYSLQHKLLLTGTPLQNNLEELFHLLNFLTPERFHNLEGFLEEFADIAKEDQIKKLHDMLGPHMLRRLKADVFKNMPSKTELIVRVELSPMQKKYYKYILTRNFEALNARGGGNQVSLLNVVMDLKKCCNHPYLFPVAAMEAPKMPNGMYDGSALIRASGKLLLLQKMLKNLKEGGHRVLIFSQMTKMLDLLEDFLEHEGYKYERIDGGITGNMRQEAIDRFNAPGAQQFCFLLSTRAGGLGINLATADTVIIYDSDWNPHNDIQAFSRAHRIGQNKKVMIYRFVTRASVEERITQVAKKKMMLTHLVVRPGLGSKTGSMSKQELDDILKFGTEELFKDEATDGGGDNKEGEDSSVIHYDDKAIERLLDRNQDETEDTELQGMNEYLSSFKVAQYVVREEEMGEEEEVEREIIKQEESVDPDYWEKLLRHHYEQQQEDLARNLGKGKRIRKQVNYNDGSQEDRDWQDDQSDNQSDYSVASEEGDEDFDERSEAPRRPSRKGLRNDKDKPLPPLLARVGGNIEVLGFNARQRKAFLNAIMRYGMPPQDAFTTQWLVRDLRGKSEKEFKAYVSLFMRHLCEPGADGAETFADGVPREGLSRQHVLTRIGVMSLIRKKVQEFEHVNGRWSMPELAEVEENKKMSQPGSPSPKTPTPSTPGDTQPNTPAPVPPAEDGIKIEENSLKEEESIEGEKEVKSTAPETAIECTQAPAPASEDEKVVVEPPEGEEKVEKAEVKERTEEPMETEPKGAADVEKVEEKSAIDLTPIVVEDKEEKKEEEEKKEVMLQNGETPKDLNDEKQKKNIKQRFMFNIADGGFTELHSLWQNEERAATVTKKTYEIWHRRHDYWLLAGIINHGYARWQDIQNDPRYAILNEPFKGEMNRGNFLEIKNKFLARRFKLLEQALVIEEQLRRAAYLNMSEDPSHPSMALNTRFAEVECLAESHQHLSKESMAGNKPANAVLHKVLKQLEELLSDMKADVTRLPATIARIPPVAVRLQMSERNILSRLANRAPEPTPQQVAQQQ
UniProt Q96CF2, sequence (Q96CF2 whole entry, looked up): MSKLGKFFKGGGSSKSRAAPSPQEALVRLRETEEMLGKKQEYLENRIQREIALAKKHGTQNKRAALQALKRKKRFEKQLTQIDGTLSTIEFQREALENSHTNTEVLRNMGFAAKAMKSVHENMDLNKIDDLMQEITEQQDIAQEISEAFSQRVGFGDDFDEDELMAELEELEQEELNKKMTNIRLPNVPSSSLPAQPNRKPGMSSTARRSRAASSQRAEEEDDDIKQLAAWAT
UniProt Q9ULV3, sequence (Q9ULV3 whole entry, looked up): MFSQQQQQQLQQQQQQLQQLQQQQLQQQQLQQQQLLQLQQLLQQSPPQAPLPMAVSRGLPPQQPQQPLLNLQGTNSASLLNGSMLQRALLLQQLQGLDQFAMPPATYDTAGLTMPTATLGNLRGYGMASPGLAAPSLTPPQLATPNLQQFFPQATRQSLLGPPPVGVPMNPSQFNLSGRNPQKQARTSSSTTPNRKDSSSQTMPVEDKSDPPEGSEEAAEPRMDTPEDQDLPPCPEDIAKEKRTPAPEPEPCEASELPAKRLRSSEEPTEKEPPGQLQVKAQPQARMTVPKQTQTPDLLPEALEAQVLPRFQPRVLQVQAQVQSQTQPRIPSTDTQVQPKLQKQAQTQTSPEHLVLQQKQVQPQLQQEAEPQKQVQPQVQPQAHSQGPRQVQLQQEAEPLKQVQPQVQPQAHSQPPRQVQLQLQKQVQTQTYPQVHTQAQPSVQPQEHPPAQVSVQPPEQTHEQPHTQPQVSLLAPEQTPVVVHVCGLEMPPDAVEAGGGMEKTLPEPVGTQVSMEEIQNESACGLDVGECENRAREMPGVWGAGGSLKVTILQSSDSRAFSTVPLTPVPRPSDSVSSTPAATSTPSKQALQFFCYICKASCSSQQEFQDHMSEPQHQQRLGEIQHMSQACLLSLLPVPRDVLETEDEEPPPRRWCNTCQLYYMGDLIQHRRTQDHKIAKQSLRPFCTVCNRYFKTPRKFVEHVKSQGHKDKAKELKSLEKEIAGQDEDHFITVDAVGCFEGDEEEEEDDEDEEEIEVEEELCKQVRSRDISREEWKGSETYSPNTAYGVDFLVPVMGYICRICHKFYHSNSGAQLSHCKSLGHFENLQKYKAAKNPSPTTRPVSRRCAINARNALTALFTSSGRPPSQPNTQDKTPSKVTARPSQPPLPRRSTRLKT
UniProt P51790, sequence (P51790 whole entry, looked up): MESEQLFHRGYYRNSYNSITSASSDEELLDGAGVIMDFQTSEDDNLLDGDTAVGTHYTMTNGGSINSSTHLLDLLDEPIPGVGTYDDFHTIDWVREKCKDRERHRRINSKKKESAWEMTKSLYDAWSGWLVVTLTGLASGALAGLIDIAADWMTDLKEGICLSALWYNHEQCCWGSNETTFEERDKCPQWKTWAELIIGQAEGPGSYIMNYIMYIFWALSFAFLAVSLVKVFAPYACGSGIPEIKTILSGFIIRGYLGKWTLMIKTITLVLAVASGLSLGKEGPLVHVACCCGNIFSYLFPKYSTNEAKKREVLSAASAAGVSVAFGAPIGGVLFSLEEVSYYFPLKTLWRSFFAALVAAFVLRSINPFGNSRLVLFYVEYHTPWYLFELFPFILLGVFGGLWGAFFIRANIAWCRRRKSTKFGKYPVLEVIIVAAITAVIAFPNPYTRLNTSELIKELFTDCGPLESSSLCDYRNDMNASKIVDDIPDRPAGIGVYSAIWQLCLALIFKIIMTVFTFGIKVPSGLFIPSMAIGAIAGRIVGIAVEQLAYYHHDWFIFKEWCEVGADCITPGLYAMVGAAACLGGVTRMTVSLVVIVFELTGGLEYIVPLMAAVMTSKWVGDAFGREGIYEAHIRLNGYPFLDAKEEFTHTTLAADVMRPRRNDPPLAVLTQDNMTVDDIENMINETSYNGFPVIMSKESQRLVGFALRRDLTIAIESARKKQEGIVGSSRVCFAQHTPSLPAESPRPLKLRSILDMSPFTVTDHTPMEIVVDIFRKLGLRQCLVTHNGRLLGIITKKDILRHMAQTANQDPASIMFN

Target	log2 fold change (bafetinib)	log2 fold change [1]	log2 fold change (nilotinib)	log2 fold change [2]	log2 fold change (dasatinib)	log2 fold change [3]	log2 fold change [4]	log2 fold change [5]	log2 fold change (tipifarnib)	log2 fold change (mubritinib)	log2 fold change [6]	log2 fold change [7]	log2 fold change [8]	log2 fold change [9]	log2 fold change (entinostat)	log2 fold change (vorinostat)	log2 fold change (citarinostat)	log2 fold change (silmitasertib)	log2 fold change [10]	log2 fold change [11]
COX15 (UniProt Q7KZN9)	0.09	-0.02	-0.013	0.02	0.078	-0.034	0.008	-0.023	0.046	0.038	0.003	-0.009	-0.043	-0.013	0.004	-0.017	0.048	0.022	0.028	-0.064
C4A (UniProt P0C0L4)	-0.316	-0.018	0.027	0.136	-0.044	0.217	0.163	0.052	-0.087	-0.193	-0.024	-0.016	-0.129	0	0.021	0.265	-0.071	0.059	0.038	0.146
COPS4 (UniProt Q9BT78)	0.003	0	0	-0.01	-0.023	0.007	0.031	0.003	-0.012	0.031	0.015	0.009	-0.032	0.036	0.01	0.027	0.031	-0.035	-0.01	0.027
CHMP4C (UniProt Q96CF2)	-0.01	-0.003	-0.03	-0.021	-0.027	0	-0.008	0.041	-0.015	0.039	-0.003	-0.005	-0.089	-0.043	0.041	0.02	-0.138	0.028	-0.22	0.052
CHEK1 (UniProt O14757)	-0.053	0.02	-0.05	-1.17 (active)	-0.064	0.002	0.021	-0.022	0.005	0.048	0.338 (active)	-0.225	-0.209	-0.032	0.02	0.037	0.094	-0.011	-0.064	-0.276 (active)
CDK16 isoform 2 (UniProt Q00536)	0.038	-0.047	0.013	0.619 (active)	0	0.679 (active)	-0.014	0.013	-0.072	0.035	-0.07	-0.091	-0.104	-0.061	-0.041	-0.044	0.061	0.201	0.845 (active)	-0.006
CCNB1 (UniProt P14635)	-0.018	0.009	0.04	-0.156	0.02	-0.025	0.006	0.003	0.02	0.08	-0.031	-0.015	-0.03	0.016	-0.002	0	0.031	-0.015	-0.076	-0.032
CHD4 isoform 2 (UniProt Q14839)	0.068	-0.018	-0.143	-0.267	-0.059	-0.137	-0.063	-0.002	-0.083	-0.06	-0.043	-0.07	-0.122	-0.039	0.022	0.049	0.063	0.099	-0.023	-0.069
CPSF7 isoform 3 (UniProt Q8N684)	0.07	-0.107	0.028	-0.552 (active)	0.012	0.044	0.003	-0.027	-0.048	-0.048	-0.063	0.025	0.027	0.013	-0.023	0.01	0.001	-0.069	0.054	-0.035
CSK (UniProt P41240)	0.088	0.019	0.126	-0.001	0.137	0.017	0.019	-0.031	-0.129	0.107	0.318 (active)	-0.084	-0.156	-0.083	0.006	0.023	0.03	0.046	-0.048	-0.014
CLCN3 (UniProt P51790)	-0.112	-0.022	-0.007	0.04	0.019	-0.027	0.03	0.049	0.015	0.024	-0.019	-0.099	-0.264	-0.078	-0.012	-0.022	0.011	0.011	0.038	-0.01
CDC42BPA isoform 6 (UniProt Q5VT25)	0.051	0.102	0.28	-0.682 (active)	-0.254	0.135	0.036	0.008	-0.185	0.037	-0.325	-0.334	-0.06	-0.003	0.012	0.051	0.115	0.11	-0.041	-0.203
CHD3 isoform 3 (UniProt Q12873)	0.01	0.004	-0.093	-0.274	-0.086	-0.172	-0.06	0.063	-0.089	-0.058	0.023	-0.152	-0.113	-0.013	0.036	0.101	0.057	0.154	0.057	-0.101
CDAN1 (UniProt Q8IWY9)	-0.012	-0.014	0.064	-0.195	-0.582 (active)	-0.017	-0.023	0.008	0.011	0.056	-0.033	-0.042	-0.192	-0.091	0.051	0.022	-0.011	0.095	0.036	-0.018
CLSPN (UniProt Q9HAW4)	-0.071	-0.035	0.018	-0.011	0.094	-0.123	-0.021	-0.03	0.045	0.053	-0.015	-0.009	-0.003	-0.013	-0.048	-0.028	0.026	0.053	-0.062	-0.086
CIZ1 (UniProt Q9ULV3)	-0.063	0.013	0.016	-0.181	-0.016	-0.063	0.021	-0.066	0.008	0.019	-0.031	-0.087	-0.053	-0.022	-0.032	0.036	0.023	0.026	0.074	-0.045
